High-throughput results: PubChem BioAssay, National Center for Advancing Translational Sciences (NCATS)
ELG1 repair inh – inhibitors of ELG1-dependent DNA repair in HEK293T cells; HEK293T ELG1-luciferase reporter, luminescence, 16 h; DNA damage induced by 5-fluorouridine; Potency, µM (titrated, usually from 46.1 µM), for inactives: at the top dose activity change, negative = inhibition, hits mostly inhibitors; actives 2.3% (n = 330,000); AID 504467; further: on the % scale 0 is the no-effect control and ±100 the full control effect; nearly all actives have a fitted effect of over 55% in size
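Cells (2,000 per well) received 5-fluorouridine plus test compound or DMSO and were incubated 16 hr at 37 °C, 5% CO2. Luciferase activity was read by luminescence 30 min after ONE-Glo addition; signal suppression marked inhibition of damage-induced ELG1 function.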
KB-V1 MDR tox – KB-V1 MDR subline cytotoxicity. KB-V1 MDR cells viability, CellTiter-Glo, 72 h. Potency, µM (top dose mostly 46.1 µM), hits mostly cytotoxic. actives 3.4% (n = 400,000). AID 1347076; further: on the % scale 0 is the no-effect control and ±100 the full control effect; nearly all actives have a fitted effect of over 60% in size
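Following 72 h at 37 degrees C with compound, KB-V1 cell viability was read by CellTiter-Glo luminescence, medium being phenol-red-free DMEM plus 10% FBS; concentration-response parameters came from normalized, curve-fitted qHTS data.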
SW480 rerep – DNA re-replication induction in SW480 cells | Potency, µM (highest dose often 46.1 µM), without a hit: at the highest dose re-replication activation, most hits filed as activators | actives 1.8% (n = 340,000) | SW480 DNA re-replication, Hoechst DNA content imaging, 48 h; further: % of control where 0% means no effect; nearly all actives have a fitted effect of over 55% in size
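First, 250 cells per well were seeded. Next, compound or vehicle (23 nL) was pinned in, plates sat 48 hr at 37 C. Finally Hoechst was added for 40 min before fluorescence scanning.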
KB-3-1 tox – kills parental KB-3-1 adenocarcinoma cells; KB-3-1 viability, CellTiter-Glo ATP luminescence, 72 h; Potency, µM (highest dose often 46.1 µM), usual class: cytotoxic; actives 1.4% (n = 400,000); AID 1347075; further: on the % scale 0 is the no-effect control and ±100 the full control effect; nearly all actives have a fitted effect of over 60% in size
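Screening of KB-3-1 cells (DMEM, 10% FBS, phenol-red free) ran from lowest to highest compound concentration; after 72 h at 37 °C viability was read luminescently and curves fitted.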
MCF10A rerep – induces DNA re-replication in MCF 10a normal breast cells | MCF 10A DNA re-replication, Hoechst nuclear intensity, 48 h | Potency, µM (titrated, usually from 46.1 µM), without a hit: at the top dose activity, positive = re-replication, usual class: activators | actives 2.9% (n = 350,000) | AID 624296; further: % of control where 0% means no effect; nearly all actives have a fitted effect of over 50% in size
Starred values were filed as active, the others as inactive; i = inactive; ? = inconclusive; / = no result shown; ! = not active in a repeat; [ ] = dose if it differs, or a comment. Sampled rows, rich in hits. Any-hit rate of the full collection: about 8.1%. The call rests on the fitted dose curve; in most records, active means well fitted curve in the direction sought with a large enough effect; inconclusive means small, poorly fitted or top-dose-only effect, or another doubt; inactive means no such curve, though single readings can be large; an effect the other way counts as inactive or inconclusive. Potency means the concentration at half of the fitted maximal effect.

SMILES | ELG1 repair inh | KB-V1 MDR tox | SW480 rerep | KB-3-1 tox | MCF10A rerep
C=CCC[C@@H](Cc1ccc(F)cc1)C(=O)OC[C@H](Cc1c[nH]c2ccccc12)NC(=O)[C@@H](CC=C)CC(=O)NCCO | ? | i | -7.9% | i | 5.9%
O=C(CSCC(=O)N1CCOCC1)Nc1nc(-c2ccccc2)cs1 | ? | i | -2.6% | i | 0.6%
COc1ccccc1NC(=S)NCCc1ccc(F)cc1 | -8.9% | i | -13.3% | i | 18.3%
Cc1ccc(-c2cc(C(=O)O)c3cc(Br)ccc3n2)o1 | 8.9% | ? | -5.1% | i | ?
CC(NC(=O)CCc1ccccc1)c1cc2c(cc1Cl)OCCO2 (stereo unspecified) | -23.8% | 20.6µM* | 18.3% | ? | ?
CCN1CCN(Cc2cc(=O)oc3ccc(Cl)cc23)CC1 | -3.4% | i | -1.1% | i | -3.6%
CSc1ccc(CN2CCN(Cc3ccc([N+](=O)[O-])cc3)CC2)cc1 | ? | 2.06µM* | 6.5% | ? | 14.6µM*
CC(C)CCNC(=O)COc1ccc(C(=O)c2ccccc2)cc1 | ? | i | ? | i | 11.2%
COc1ccc(CN2CN=C(Nc3nc4ccccc4s3)NC2)cc1 | 1.7% | 4.61µM* | -6.3% | i | 2.6%
Cn1c(=O)c2c(nc(NCc3ccccc3)n2Cc2ccccc2)n(C)c1=O | / | i | / | i | /
COc1ccc2cc3[n+](cc2c1OC)CCc1cc2c(cc1-3)OCO2 | ? | i | -0.8% | 7.31µM*! | -5.3%
COc1ccc(/C(C)=N/Nc2nc3ccccc3nc2C)cc1 | ? | i | 18.4µM* | 14.6µM* | 14.6µM*
CCC1=Nc2cc(C(=O)NCCN3CCOCC3)ccc2Sc2ccc(C)cc21 | 0.7% | i | ? | i | -1.8%
CCOc1cc(CNC(C)(C)CO)cc(Br)c1OCc1ccc(Cl)cc1Cl | -14.0% | ? | 28.1% | i | 6.51µM*
COC(=O)C1=C(C)Nc2c(c(=O)n(C)c(=O)n2C)C1c1cccc(O)c1 (stereo unspecified) | 0.0% | ? | -11.2% | i | 0.7%
CC(OC(=O)c1cccc(S(=O)(=O)N2CCCC2)c1)C(=O)c1ccccc1 (stereo unspecified) | 2.4% | i | -4.5% | i | -3.1%
CCS(=O)(=O)C1=NN2C(=N)/C(=C\c3ccc(OC(=O)c4ccco4)c(Br)c3)C(=O)N=C2S1 | 19.8% | / | / | / | /
O=C(O)c1ccc2c(c1)C(=O)N(c1cccc(-c3nc4ccccc4s3)c1)C2=O | ? | i | 5.5% | i | ?
N#C/C(=C(/O)c1ccc(Cl)c([N+](=O)[O-])c1)c1nc2ccccc2[nH]1 | 8.2µM* | i | 12.1% | ? | -8.2%
Cc1cccc(C(=O)OCC(=O)c2c(N)n(CC(C)C)c(=O)n(C)c2=O)c1O | ? | i | 21.5% | ? | -30.7%
Cc1cc(C)cc(SCc2noc(C(=O)NCc3ccccc3)c2C(=O)NCc2ccccc2)c1 | -4.4% | i | -30.2% | i | 4.61µM*
Cc1ccccc1-n1c(C)nnc1SCC(=O)N1CCc2ccccc2C1 | 1.3% | 6.51µM* | 0.5% | i | ?
Cc1csc(NC(=O)c2nc3nccc(C)n3n2)n1 | ? | i | 2.2% | i | -36.8%
COC(=O)N1C(=O)[C@@](c2ccccc2)(C2CCCCC2)N1C(=O)OC | -0.3% | i | -14.6%[9.22 µM] | i | 14.6µM*
COc1cc2oc(-c3ccc(O)cc3)cc(=O)c2c(O)c1OC | ? | ? | -2.2% | ? | 12.0%
Cc1onc(NC(=O)NC(=O)c2ccccc2F)c1Br | ? | i | 0.1% | i | -4.3%
CCC(=O)Nc1cccc(C(=O)/C=C/c2ccccc2)c1 | ? | i | ? | ? | 8.2µM*
O=C(c1cc2ccccc2oc1=O)N(Cc1ccco1)Cc1cccs1 | -5.7% | 5.17µM* | 0.2% | i | ?
COc1cccc(/C=N/NC(=O)c2cc3c(OC)cccc3[nH]2)c1O | ? | ? | 9.2µM* | ? | -0.1%
